This note sets out measurements from PubChem BioAssay (NCATS).

SMILES strings stand for the structures. Results filed as inconclusive are left out. Values without a mark were called inactive. The call rests on the fitted dose curve; in most records, active means well fitted inhibition curve with a large enough effect; inconclusive means small, poorly fitted or top-dose-only effect, or effect the other way; inactive means flat fitted curve, though single readings scatter.

Chain of Ubiquitin carboxyl-terminal hydrolase 2 (Homo sapiens) (O75604 whole entry, looked up): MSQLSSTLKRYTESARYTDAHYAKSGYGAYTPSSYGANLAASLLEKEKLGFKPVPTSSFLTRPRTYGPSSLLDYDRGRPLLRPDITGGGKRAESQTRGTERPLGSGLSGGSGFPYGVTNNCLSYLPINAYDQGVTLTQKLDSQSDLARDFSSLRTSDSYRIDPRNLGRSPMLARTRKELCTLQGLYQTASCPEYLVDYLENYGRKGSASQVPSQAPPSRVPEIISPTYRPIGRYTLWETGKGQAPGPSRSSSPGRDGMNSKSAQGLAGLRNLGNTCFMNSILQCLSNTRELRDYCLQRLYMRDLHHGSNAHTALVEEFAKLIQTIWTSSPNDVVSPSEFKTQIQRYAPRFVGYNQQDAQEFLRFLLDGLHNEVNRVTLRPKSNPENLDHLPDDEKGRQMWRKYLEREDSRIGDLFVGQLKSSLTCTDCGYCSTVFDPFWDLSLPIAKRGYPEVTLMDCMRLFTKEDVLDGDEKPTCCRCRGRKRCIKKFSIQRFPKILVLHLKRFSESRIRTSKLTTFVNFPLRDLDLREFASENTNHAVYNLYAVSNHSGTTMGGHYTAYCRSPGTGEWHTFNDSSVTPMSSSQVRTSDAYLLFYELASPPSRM

For this experiment, the target named is Ubiquitin carboxyl-terminal hydrolase 2 (Homo sapiens) (UniProt O75604). Put plainly: qHTS Validation Assay for Inhibitors of Ubiquitin-specific Protease USP2a Using CHOP2 as the Reporter (AID 463106). The note with it: USP2a cleavage of CHOP2 reporter, enzymatic; series mostly up to 38.3 µM; activity, negative = inhibition: at the top concentration. From the text:
NIH Molecular Libraries Screening Centers Network [MLSCN]
NIH Chemical Genomics Center [NCGC]
PI Name: Nicholson, Ben. Progenra Inc, Malvern, PA
Homeostasis of cellular proteins is maintained through a combination of synthesis and degradation. The pathway that accounts for the majority of protein degradation is the ubiquitin-proteasomal pathway. Ubiquitin (Ub) is highly conserved in all cells and the generation of a multi-Ub chain typically targets proteins for degradation by the proteasome. However, ubiquitination is highly reversible and dynamic. Deubiquitination, the reverse process, is catalyzed through the action of enzymes referred to as isopeptidases or deubiquitinating enzymes (DUBs). This group of enzymes is collectively responsible for maintaining adequate pools of free ubiquitin and regulating the ubiquitination status of cellular proteins. The class of DUBs referred to as the ubiquitin-specific proteases (USP) family functions endoproteolytically to cleave Ub chains from a wide range of protein substrates. USP2a deubiquitinates fatty acid synthase (FASN) which has recently been identified as an emerging oncology target. To identify inhibitors of USP2a a cell-free assay was employed.
The reporter enzyme chosen is an enterokinase called CHOP2, which is activated when the Ub is cleaved by USP2. The free and now activated reporter can subsequently act on its reporter substrate. […] The assay was developed by Progenra, Inc. and has been licensed for sale by LifeSensors, Inc. as Ub-CHOP2-Reporter-Kit (#PR1101).
NCGC Assay Protocol Summary:
The assay buffer, prepared fresh at the day of the assay, contains 20mM Tris-HCl pH 8.0, 2mM CaCl2, 2mM beta-Mercaptoethanol, 0.05% CHAPS. 3ul of 20nM (10nM final) USP2 core, which is stored on ice, is dispensed into a medium-binding black solid Kalypsys 1,536 well plate using the Kalypsys dispenser. The assay plate is then pinned with 23nL compound with the Kalypsys pintool in columns 5-48. The controls are pinned as follows: column 1 two-fold dilutions of 2M NEM in duplicate; column 2 2M NEM (final concentration 38.2mM); column 3&4 DMSO. The assay plate is incubated at RT for 30min. Subsequently, 1.5uL of 100nM (25nM final) Ub-CHOP2 and 1.5uL of 100nM (25nM final) Reporter Substrate (both stored on ice and protected from light) were dispensed into the plate using the Kalypsys dispenser. Plates were read after 60min RT incubation on a ViewLux (Perkin Elmer) plate reader using the following wavelengths Ex 485nm /Em 531nm.
Data were normalized to the to AC100 inhibition (NEM). Concentration-response curves were fitted to the normalized data and the concentration-response curves were then classified based on curve quality (r2), response magnitude and degree of measured activity. The time zero reading was used to flag fluorescence artifacts.
Keywords: ubiquitination, deubiquitination, proteases, profluorescent, MLSMR, MLPCN, NIH Roadmap, qHTS, NCGC
Turning to `CN(C)C(=O)C(CCN1CCC(O)(c2ccc(Cl)cc2)CC1)(c1ccccc1)c1ccccc1`, the “activity, negative = inhibition” value is 0.133%.

Take `Cn1c(=O)c2c(ncn2C)n(C)c1=O`: the “activity, negative = inhibition” value was 3.28%.

For `Clc1ccccc1C(c1ccccc1)(c1ccccc1)n1ccnc1`, the “activity, negative = inhibition” value is -10.3%.

In the case of `O=C1Cc2cc(CCN3CCN(c4nsc5ccccc45)CC3)c(Cl)cc2N1`, the “activity, negative = inhibition” value was 0.827%.

As to `NCCCCCC(=O)O`, the “activity, negative = inhibition” value is -1.97%.

As to `Cn1cnc2c1c(=O)[nH]c(=O)n2C`, the “activity, negative = inhibition” value was 0.556%.

`CN(C)c1nc(N(C)C)nc(N(C)C)n1`: the “activity, negative = inhibition” value was -0.159%.

Consider `O=C(C1CCCCC1)N1CC(=O)N2CCc3ccccc3C2C1` (stereo not given), for which the “activity, negative = inhibition” value was 4.61%.

In the case of `CC(C(=O)O)c1cccc(C(=O)c2ccccc2)c1` (stereo not given), the “activity, negative = inhibition” value was -1.94%.

Consider `O=c1[nH]cc(F)c(=O)[nH]1`, for which the “activity, negative = inhibition” value is 0.711%.

For `CCN1CCCC1CNC(=O)c1cc(S(=O)(=O)CC)c(N)cc1OC` (stereo not given), the “activity, negative = inhibition” value was -0.629%.

On to `N[C@@H](Cc1c[nH]c2ccc(O)cc12)C(=O)O`, for which the “activity, negative = inhibition” value was 1.86%.

Regarding `CN1CCN(C2=Nc3cc(Cl)ccc3Nc3ccccc32)CC1`, the “activity, negative = inhibition” value is -1.56%.

For `CN(Cc1cnc2nc(N)nc(N)c2n1)c1ccc(C(=O)N[C@@H](CCC(=O)O)C(=O)O)cc1`, the “activity, negative = inhibition” value is 1.2%.

On to `C[C@](N)(Cc1ccc(O)c(O)c1)C(=O)O`, for which the “activity, negative = inhibition” value is 1.52%.

For the compound `O=C1N(c2ccccc2)c2ccccc2C1(Cc1ccncc1)Cc1ccncc1`, the “activity, negative = inhibition” value was 0.407%.

For the compound `CC[N+](CC)(CC)CCOc1cccc(OCC[N+](CC)(CC)CC)c1OCC[N+](CC)(CC)CC`, the “activity, negative = inhibition” value was -4.35%.

For the compound `C[C@H]1c2cccc(O)c2C(O)=C2C(=O)[C@]3(O)C(O)=C(C(N)=O)C(=O)[C@@H](N(C)C)[C@@H]3[C@@H](O)[C@@H]21`, the “activity, negative = inhibition” value is -27.5%.

Turning to `COc1cc2c(c(OC)c1OC)-c1ccc(OC)c(=O)cc1[C@@H](NC(C)=O)CC2`, the “activity, negative = inhibition” value is -1.71%.

As to `CC(CCc1ccc(O)cc1)NCCc1ccc(O)c(O)c1` (stereo not given), the “activity, negative = inhibition” value is -0.565%.

For `NC(CO)C(=O)NNCc1ccc(O)c(O)c1O` (stereo not given), the “activity, negative = inhibition” value is -0.725%.

Regarding `COc1ccccc1OCC(O)CN1CCN(CC(=O)Nc2c(C)cccc2C)CC1` (stereo not given), the “activity, negative = inhibition” value is 2.78%.

Turning to `CC#C[C@]1(O)CC[C@H]2[C@@H]3CCC4=CC(=O)CCC4=C3[C@@H](c3ccc(N(C)C)cc3)C[C@@]21C`, the “activity, negative = inhibition” value was -7.18%.

For the compound `NC(=O)NO`, the “activity, negative = inhibition” value was -0.514%.

For the compound `Cc1cc(C(C)(C)C)c(O)c(C)c1CC1=NCCN1`, the “activity, negative = inhibition” value was 1.41%.

With `Nc1c2c(nc3ccccc13)CCCC2`, the “activity, negative = inhibition” value is 3.53%.

For the compound `Cc1ccccc1N1C(=O)c2cc(S(N)(=O)=O)c(Cl)cc2NC1C` (stereo not given), the “activity, negative = inhibition” value is -0.499%.

With `COc1ccc2c(c1)c(CC(=O)O)c(C)n2C(=O)c1ccc(Cl)cc1`, the “activity, negative = inhibition” value is 0.819%.

Regarding `OCCN1CCN(CCCN2c3ccccc3Sc3ccc(C(F)(F)F)cc32)CC1`, the “activity, negative = inhibition” value was -5.82%.

Regarding `Clc1ccc2c(c1)C(N1CCNCC1)=Nc1ccccc1O2`, the “activity, negative = inhibition” value was -1.84%.

As for `CN(C)CCC=C1c2ccccc2C=Cc2ccccc21`, the “activity, negative = inhibition” value is 2.05%.

`CC(COc1ccccc1)N(CCCl)Cc1ccccc1` (stereo not given): the “activity, negative = inhibition” value is 0.522%.

For the compound `Nc1ccn([C@H]2CC[C@@H](CO)O2)c(=O)n1`, the “activity, negative = inhibition” value was -0.173%.

In the case of `CC1COc2c(N3CCN(C)CC3)c(F)cc3c(=O)c(C(=O)O)cn1c23` (stereo not given), the “activity, negative = inhibition” value is 2.42%.

For `CCc1cccc2c3c([nH]c12)C(CC)(CC(=O)O)OCC3` (stereo not given), the “activity, negative = inhibition” value is -2%.

With `O=c1c(-c2ccc(O)cc2)coc2cc(O)cc(O)c12`, the “activity, negative = inhibition” value was 0.819%.

Take `Nc1nnc(-c2cccc(Cl)c2Cl)c(N)n1`: the “activity, negative = inhibition” value is -0.106%.

In the case of `CNCCCC12CCC(c3ccccc31)c1ccccc12`, the “activity, negative = inhibition” value is 0.584%.

`COc1cc2nc(N3CCN(C(=O)C4COc5ccccc5O4)CC3)nc(N)c2cc1OC` (stereo not given): the “activity, negative = inhibition” value was 0.789%.

Regarding `COc1ccccc1OCCNCC(O)COc1cccc2[nH]c3ccccc3c12` (stereo not given), the “activity, negative = inhibition” value is 2.69%.
